MITF primary: MITF inhibitors, primary screen, biochemical, AlphaScreen, human; Microphthalmia-associated transcription factor (Homo sapiens), O75030; AlphaScreen MITF homodimerization, bead proximity signal; inhibition, % at 2.6 µM; 650,000 compounds, 0.91% hits; AID 1259374, 2018; in the data active = inhibition above about 50%;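 also: 0% = vehicle wells with protein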
GPR151 activ: activators of human GPR151, primary screen, cell-based, PathHunter beta-arrestin, luminescence; G-protein coupled receptor 151 (Homo sapiens), Q8TDV0; PathHunter beta-arrestin GPR151 cells; activation, % at 11.2 µM; 650,000 compounds, 1% hits; in the data active = activation above about 4.9%;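 also: 0% = median of compound wells and 100% = cells with positive control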
FBW7 activator: FBW7 E3 ligase activators, primary screen, biochemical, AlphaScreen, human | F-box/WD repeat-containing protein 7 (Homo sapiens), Q969H0 | AlphaScreen FBW7–phospho-cyclin E peptide binding, activator screen | normalized activity (activation), % at 26.1 µM | 650,000 compounds, 0.13% hits | AID 1259310, 2017; in the data active = normalized activity above about 1.9%;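 also: purified mutant Fbw7 with reduced substrate affinity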
Target sequence (Q969H0 whole entry, looked up): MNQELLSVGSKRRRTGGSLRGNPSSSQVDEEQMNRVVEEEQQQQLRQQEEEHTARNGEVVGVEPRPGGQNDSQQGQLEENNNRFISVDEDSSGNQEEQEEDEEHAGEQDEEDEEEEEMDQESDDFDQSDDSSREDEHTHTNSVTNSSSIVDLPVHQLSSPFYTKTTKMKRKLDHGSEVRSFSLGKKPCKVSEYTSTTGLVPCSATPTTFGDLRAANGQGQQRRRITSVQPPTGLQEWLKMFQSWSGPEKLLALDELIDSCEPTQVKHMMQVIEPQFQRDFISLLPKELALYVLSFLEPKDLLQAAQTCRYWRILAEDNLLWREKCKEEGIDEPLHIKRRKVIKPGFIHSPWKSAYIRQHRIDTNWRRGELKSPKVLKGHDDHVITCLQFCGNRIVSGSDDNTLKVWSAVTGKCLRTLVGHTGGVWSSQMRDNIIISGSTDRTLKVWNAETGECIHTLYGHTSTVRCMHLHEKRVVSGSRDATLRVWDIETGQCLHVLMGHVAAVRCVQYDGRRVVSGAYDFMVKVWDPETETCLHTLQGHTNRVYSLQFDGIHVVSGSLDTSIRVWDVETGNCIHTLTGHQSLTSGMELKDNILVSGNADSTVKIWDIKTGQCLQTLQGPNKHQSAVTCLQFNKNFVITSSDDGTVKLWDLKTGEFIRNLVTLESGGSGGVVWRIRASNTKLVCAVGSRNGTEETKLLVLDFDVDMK
TEAD-YAP inh: TEAD-YAP interaction inhibition, primary screen, TEAD-YAP interaction inhibitor project, luminescence, HEK-TIYL cells | inhibition, % at 9.12 µM | 640,000 compounds, 1.4% hits | AID 1259422, 2018 | TEAD-Gal4/YAP UAS-luciferase luminescence; in the data active = inhibition above about 32%;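 also: 0% = median of test compound wells and 100% = reference inhibitor wells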
Active calls of the source: *. Most compounds without a hit are left out; they make up all but 3.5% or so of the library.

SMILES	MITF primary	GPR151 activ	FBW7 activator	TEAD-YAP inh
Cc1cccc(C(=O)Nc2snc(Cl)c2C#N)c1	0	0	0	39*
CCOc1ccc(CN2CCN(Cc3ccc4nsnc4c3)CC2CCO)cc1 (stereo not given)	15	-1	0	-5
CCOC(=O)c1[nH]c(C)c(C(=O)Nc2cccc(C)c2C)c1C	8	1	0	42*
COc1cc(C(=O)NC2CCCC2)cc(OC)c1OC	12	-1	0	7
COc1ccccc1N1CCN(C(=O)CN2CC=C[C@@H]2C(=O)NCCc2ccccc2)CC1	-22	0	0	42*
CCc1nn(CC(=O)C(C)(C)C)c(=O)c2cc3ccsc3n12	-4	-1	17*	2
CCOC(=O)N1CCN(c2c(NC3CCCCCCC3)c(=O)c2=O)CC1	3	3	0	2
COc1cc(C(=O)N/N=C(\C)c2ccco2)cc(OC)c1OC	13	0	1	53*
Cc1ccc(N2C(=O)c3ccc4c5c(ccc(c35)C2=O)C(=O)NC4=O)cc1	4	0	0	1
COc1cccc(C2=NC(c3ccc(Br)cc3)NC(c3cc(Br)ccc3O)C2)c1 (stereo not given)	0	3	0	1
COc1ccc(OC)c(NC2=C(Cl)C(=O)c3ccccc3C2=O)c1	62*	2	0	27
Cc1ccc(NC(=O)c2cc(S(=O)(=O)NCCC3=CCCCC3)ccc2F)cc1F	16	-3	1	34*
COc1ccc(CNC(=O)CSc2nnnn2C2CCCC2)cc1	-4	0	0	5
CCC(C)c1ccc(OCCCNCCO)cc1 (stereo not given)	22	-2	0	40*
O=C1Nc2ccccc2C1(O)C1CCc2ccccc2/C1=N\O (stereo not given)	-6	-1	0	-8
COc1ccc(CNc2nccn3c(-c4cccc5ccccc45)cnc23)cc1	4	1	2.2*	-8
Cc1ccc(CN2CCN(Cc3ccc4nonc4c3)CC2CCO)cc1 (stereo not given)	11	-1	0	-1
Cc1sc2ncnc(SCC(=O)c3ccc4c(c3)OCO4)c2c1C	-7	-1	0	15
COc1ccc(Nc2c(-c3ccccc3)c(=O)c2=O)cc1Cl	99*	1	0	55*
CCC(C)NCCOc1ccc(OC)cc1 (stereo not given)	4	0	0	0
Oc1ccc(/C=N/NC(=S)Nc2cccnc2)cc1	12	-1	0	65*
COc1cc(C(=O)N/N=C2/CCCc3ccccc32)cc(OC)c1OC	10	1	0	60*
Clc1cccc(OCCn2cncn2)c1	-6	-1	0	-6
COC(=O)C1=CN(C2CCCC2)C=C(C(=O)OC)C1c1ccc(F)cc1	13	-1	3.1*	7
COc1cc(C(=O)N/N=C/c2ccc([N+](=O)[O-])o2)cc(OC)c1OC	13	-1	0	34*
SMILES	MITF primary	GPR151 activ	FBW7 activator	TEAD-YAP inh
CCCOc1ccc(/C(O)=C2/C(=O)C(=O)N(CCCN(C)C)C2c2ccc(C(C)C)cc2)cc1C (stereo not given)	-1	-1	0	-5
CN(C)CCNC(=O)c1cccc(-c2cnn3c(NCc4cccs4)ccnc23)c1	-1	0	0	93*
COc1ccccc1NC(=O)Cn1cc(C(C)=O)c2ccccc21	-8	-1	0	37*
Cc1ccc(C(=O)Nc2cccc(OC(=O)c3cc(S(=O)(=O)N4CCOCC4)ccc3Cl)c2)cc1	1	-6	0	83*
CCCCC(=O)NC(c1ccc(OC)c(OC)c1)c1cc([N+](=O)[O-])c2cccnc2c1O (stereo not given)	51*	2	0	-8
COc1cc(NC(=O)c2cccc(-n3cc(N(C)c4nnnn4-c4ccccc4)cn3)c2)ccc1N1CCOCC1	1	1	0	38*
CCC(=O)NC(c1ccc(OC)cc1)c1ccc2cccnc2c1O (stereo not given)	63*	0	-2	32*
CC(C)[C@@H](CO)Nc1ccc2ncc(-c3cccc(N)c3)n2n1	-11	0	-1	17
CC(C)C(=O)NCc1ccc2[nH]c3c(c2c1)CCCC3	16	-2	0	4
CCOc1ccc(NC(=O)c2cc(OC)nc3ccccc23)cc1	6	-1	0	52*
CCCCC(=O)NC(c1ccc(Cl)cc1)c1ccc2cccnc2c1O (stereo not given)	27	0	-1	85*
C=CCNC(=S)NNc1nc(Nc2ccccc2)nc(N2CCCCC2)n1	15	1	0	34*
CC(C)Cn1c(=O)[nH]c2nc(-c3cnn(C)c3)cnc21	11	0	0	0
COc1ccc(C(=O)Nc2cccc(-c3ccc(N4CCN(C)CC4)nn3)c2)cc1	5	-1	0	-39
CCc1ccc(NC(=S)N(Cc2ccccc2)Cc2cccs2)cc1	-6	-1	0	54*
CCN1C(=O)c2cccc3c(S(=O)(=O)Nc4ccc(F)cc4)ccc1c23	-5	0	0	-8
O=C(Nc1cccc(C(F)(F)F)c1)c1nn2c(C(F)(F)F)cc(-c3ccccc3)nc2c1Cl	16	0	0	-6
O=C(NC1CCN(Cc2ccccc2)CC1)c1ccc2cncc(-c3ccccc3)c2n1	16	1	0	65*
Cc1ccc(C(=O)Oc2ccc(-c3nc4ccc(C)cc4s3)cc2)cc1	-5	-1	0	39*
Cc1ccc(NC(=O)COc2ccccc2C)c(Br)c1	1	0	0	-27
COc1cccc(N2CN(Cc3ccco3)CNC2=S)c1	-8	1	0	5
CN(C)c1ccc(-c2nc3ccccc3c(=O)[nH]2)cc1	7	-7	0	72*
O=C(O)c1c[nH]c2ccc(S(=O)(=O)N3CCCc4ccccc43)cc2c1=O	1	1	0	48*
NC(=O)c1cc(NC(=O)Cc2ccccc2)ccc1N1CCCCC1	10	0	0	-10
CC(=O)c1c(C)[nH]c(C(=O)OCC(=O)Nc2cccc(Cl)c2)c1C	7	-1	0	44*
COC(=O)CSc1nc(-c2ccco2)cc(C(F)(F)F)c1C#N	0	-1	2.0*	11

Screening results: PubChem BioAssay, The Scripps Research Institute Molecular Screening Center
